Laboratory results as given in PubChem BioAssay (NCATS).
Records with an inconclusive call do not appear. For part of these data: Entries with a potency or affinity are not part of this list. Activity calls are given as the source filed them. Unless noted, how the calls were made is not given here.

What was measured:
[1] = Ebola virus entry assay, green fluorescence channel
[2] = Ebola virus entry assay, ratio channel
[3] = Ebola virus entry assay, green channel fluorescence
[4] = Ebola virus entry assay, reporter ratio channel; AC50: Channel type: primary unless noted; outcome: Channel type: primary unless noted
[5] = Ebola virus entry assay, blue channel (ratio component)
[6] = qHTS assay for measurement of the activity of small molecule inhibitors on Zika virus induced Caspase-3 activity in human iPSC derived neural progenitor cells (hNPCs) (AID 1224857; active means well fitted inhibition curve with a large enough effect; further: % of control where 0% means no effect; nearly all actives have a fitted effect of over 65% in size); details: hNPCs ZIKV-induced caspase-3/7, Caspase-Glo luminescence, 6 h; series mostly up to 45.7 µM
In short: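 Percent inhibition of virus-induced caspase-3/7 luminescence (Caspase-Glo), scaled between uninfected cells and Zika-infected cells. hNPCs received compound 1 hr before ZIKV at 2 FFU/cell, with 6 hours infection at 37 C.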

[7] = qHTS assay for measurement of the activity of small molecule inhibitors on Zika virus induced Caspase-3 activity in human astrocytoma cells (AID 1224859; active means well fitted inhibition curve with a large enough effect;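 further: plate controls were ZIKV-infected untreated cells for no effect and uninfected cells for full effect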); details: SNB-19 ZIKV-induced caspase-3/7, luminescence, 6 h; series mostly up to 45.7 µM
In short: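 Luminescent caspase-3/7 read-out (30 min reagent, room temperature) in human SNB-19 cells infected 6 h with ZIKV (2 FFU/cell) after 1 h compound pre-incubation; Data were normalised to uninfected and infected wells.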

Measured: efficacy
Wherever efficacy is given: 0% is about no effect.

Cc1cc(NS(=O)(=O)c2ccc(N)cc2)nc(C)n1
inactive: [1] -28.1% | [2] | [3] | [4] | [5]

Cc1ncc([N+](=O)[O-])n1CC(C)O (stereo not drawn)
inactive: [1] -13.9% | [2] | [3] | [4] | [5]

O=C1NCC2(CCN(CCc3ccccc3)CC2)O1
inactive: [1] 10.9% | [2] | [3] | [4] | [5]

CN1CCN(c2c(F)cc3c(=O)c(C(=O)O)cn4c3c2SCC4)CC1
inactive: [1] -11.6% | [2] | [3] | [4] | [5]

Cc1nc([N+](=O)[O-])cn1-c1ccc([N+](=O)[O-])cc1
inactive: [1] -13.8% | [2] | [3] | [4] | [5]

CCCCCCCCCCC[C@@H](C[C@@H]1OC(=O)[C@H]1CCCCCC)OC(=O)[C@H](CC(C)C)NC=O
inactive: [1] -27.6% | [2] | [3] | [4] | [5]

CCCCC(=O)OCC(=O)[C@H]1[C@H](C)C[C@H]2[C@@H]3C[C@H](F)C4=CC(=O)C=C[C@]4(C)[C@@]3(F)[C@@H](O)C[C@@]21C
inactive: [1] 21.9% | [2] | [3] | [4] | [5]

CCC(C(=O)NC(=O)NC(C)=O)c1ccccc1 (stereo not drawn)
inactive: [1] -14.5% | [2] | [3] | [4] | [5]

CS(=O)(=O)c1ccc([C@@H](O)[C@@H](CF)NC(=O)C(Cl)Cl)cc1
inactive: [1] -18.1% | [2] | [3] | [4] | [5]

CCOC(=O)c1cnc2c(cnn2CC)c1NN=C(C)C
inactive: [1] -8.64% | [2] | [3] | [4] | [5]

Cc1c(F)c(N2CCNC(C)C2)cc2c1c(=O)c(C(=O)O)cn2C1CC1 (stereo not drawn)
inactive: [1] -15% | [2] | [3] | [4] | [5]

CC(C)(C)NC[C@H](O)COc1nsnc1N1CCOCC1
inactive: [1] 15.5% | [2] | [3] | [4] | [5]

Cc1c(N(C)CS(=O)(=O)O)c(=O)n(-c2ccccc2)n1C
inactive: [1] -26.4% | [2] | [3] | [4] | [5]

COc1ccc(Cc2cnc(N)nc2N)cc1OC
inactive: [1] -23.5% | [2] | [3] | [4] | [5]

Cc1ncc([N+](=O)[O-])n1CC(O)CCl (stereo not drawn)
inactive: [1] -16.3% | [2] | [3] | [4] | [5]

NCc1ccc(S(N)(=O)=O)cc1
inactive: [1] -17.9% | [2] | [3] | [4] | [5]

O=C1c2c(O)cccc2Cc2cccc(O)c21
inactive: [1] -17.8% | [2] | [3] | [4] | [5]

O=C1CC[C@H](C(=O)N2CCCCC2)N1
inactive: [1] -19.2% | [2] | [3] | [4] | [5]

CC(C)CCCC(C)NCCC(C)C (stereo not drawn)
inactive: [1] -17.9% | [2] | [3] | [4] | [5]

O=C(O)c1cc(-c2ccccc2)nc2ccccc12
inactive: [1] -14.9% | [2] | [3] | [4] | [5]

C[C@H]1O[C@@H](n2cc(F)c(=O)[nH]c2=O)[C@H](O)[C@@H]1O
inactive: [1] -18.2% | [2] | [3] | [4] | [5]

Cc1ccc(C(C)C)c(O)c1
inactive: [1] -16.9% | [2] | [3] | [4] | [5]

O=c1[nH]c(=O)n([C@H]2C[C@H](O)[C@@H](CO)O2)cc1Br
inactive: [1] -9.16% | [2] | [3] | [4] | [5]

CCCCC(CC)COC(=O)c1ccccc1O (stereo not drawn)
inactive: [1] -34.1% | [2] | [3] | [4] | [5]

CC1CCc2c(N3CCC(O)CC3)c(F)cc3c(=O)c(C(=O)O)cn1c23 (stereo not drawn)
inactive: [1] -9.77% | [2] | [3] | [4] | [5]

CCN(Cc1ccncc1)C(=O)C(CO)c1ccccc1 (stereo not drawn)
inactive: [1] -24.3% | [2] | [3] | [4] | [5]

CC(N)CCCC(C)(C)O (stereo not drawn)
inactive: [1] -22.7% | [2] | [3] | [4] | [5]

Nc1nc(-c2ccccc2)c(Br)c(=O)[nH]1
inactive: [1] -17% | [2] | [3] | [4] | [5]

c1ccc2sc(SSc3nc4ccccc4s3)nc2c1
inactive: [1] -14.3% | [2] | [3] | [4] | [5]

O=C(O)c1cc(O)c(O)c(O)c1
inactive: [1] 15.2% | [2] | [3] | [4] | [5]

O=[N+]([O-])c1ccc(/C=N\O)o1
inactive: [1] 8.52% | [2] | [3] | [4] | [5]

CC(=O)c1cc2ccccc2s1
inactive: [1] -31.8% | [2] | [3] | [4] | [5]

CC(=O)N(CC(O)CO)c1c(I)c(C(=O)NCCO)c(I)c(C(=O)NCC(O)CO)c1I (stereo not drawn)
inactive: [1] -10.6% | [2] | [3] | [4] | [5]

O=C(O)C(S)C(S)C(=O)O (stereo not drawn)
inactive: [1] -24.2% | [2] | [3] | [4] | [5]

C[N+](C)(C)CCCCCC[N+](C)(C)C
inactive: [1] -15% | [2] | [3] | [4] | [5]

C=CCN1C[C@H](C)N([C@H](c2ccc(C(=O)N(CC)CC)cc2)c2cccc(OC)c2)C[C@H]1C
inactive: [1] -18.5% | [2] | [3] | [4] | [5] | [6] | [7]

O=C1OC2(c3ccccc31)c1cc(Br)c(O)c(Br)c1Oc1c2cc(Br)c(O)c1Br
inactive: [1] 23.8% | [2] | [3] | [4] | [5]

N#CCC(=O)NN
inactive: [1] -12.5% | [2] | [3] | [4] | [5]

CCN1CCCC1CN (stereo not drawn)
inactive: [1] -12.7% | [2] | [3] | [4] | [5]

CCn1nc(C(=O)O)c(=O)c2cc3c(cc21)OCO3
inactive: [1] 37.2% | [2] | [3] | [4] | [5]

Cc1ccccc1OCC(O)CO (stereo not drawn)
inactive: [1] 25.5% | [2] | [3] | [4] | [5]

O=C(c1ccccc1)C(O)c1ccccc1 (stereo not drawn)
inactive: [1] 17.3% | [2] | [3] | [4] | [5]

CC(C)Cc1ccc(CC(=O)O)cc1
inactive: [1] -19.8% | [2] | [3] | [4] | [5]

CCN(CC)C(=O)c1ccc(O)c(OC)c1
inactive: [1] 13.1% | [2] | [3] | [4] | [5]

NC(=O)n1c(O)c(C(=O)c2cccs2)c2cc(Cl)ccc21
inactive: [1] 15% | [2] | [3] | [4] | [5]

COc1cc2c(cc1OC)CN(C(=O)[C@H](C)N[C@@H](CCc1ccccc1)C(=O)O)[C@H](C(=O)O)C2
inactive: [1] -27.9% | [2] | [3] | [4] | [5]

Cc1c(NC(C)C)c(=O)n(-c2ccccc2)n1C
inactive: [1] -14.1% | [2] | [3] | [4] | [5]

O=c1[nH]c2ccccc2n1C1CCNCC1
inactive: [1] -18% | [2] | [3] | [4] | [5] | [6] | [7]

O=c1[nH]c(=O)n([C@H]2CCCO2)cc1F
inactive: [1] -34.9% | [2] | [3] | [4] | [5]

CCCCC(O)/C=C(C)/C=C/C=C/C(=O)N1CCCC1=O (stereo not drawn)
inactive: [1] -13.9% | [2] | [3] | [4] | [5]

Cc1ccsc1/C=C/C1=NCCCN1C
inactive: [1] -24.4% | [2] | [3] | [4] | [5]

O=C(O)[C@@H]1[C@H]2C[C@H]3c4[nH]c5ccccc5c4CCN3C[C@@H]2CC[C@@H]1O
inactive: [1] 38.8% | [2] | [3] | [4] | [5]

COc1ccc2c(c1OC)C(=O)O[C@H]2[C@@H]1c2cc3c(cc2CCN1C)OCO3
inactive: [1] 26.4% | [2] | [3] | [4] | [5] | [6] | [7]

C[N+](C)(CCOc1ccccc1)Cc1cccs1
inactive: [1] -18.5% | [2] | [3] | [4] | [5]

O=P(O)(O)OCC(O)CO (stereo not drawn)
inactive: [1] 14.9% | [2] | [3] | [4] | [5]

O=C1OC(CCN2CCCCC2)OC1(c1ccccc1)c1ccccc1 (stereo not drawn)
inactive: [1] -23.4% | [2] | [3] | [4] | [5] | [6] | [7]

CCN1CCN(C(=O)N[C@@H](C(=O)N[C@@H]2C(=O)N3[C@@H]2SC(C)(C)[C@H]3C(=O)O)c2ccccc2)C(=O)C1=O
inactive: [1] -32.7% | [2] | [3] | [4] | [5]

CC1(C)O[C@@H]2C[C@H]3[C@@H]4CCC5=CC(=O)C=C[C@]5(C)[C@@H]4[C@@H](O)C[C@]3(C)[C@]2(C(=O)CO)O1
inactive: [1] 50.6% | [2] | [3] | [4] | [5]

Cc1ncc(CO)c(C=O)c1O
inactive: [1] -24.1% | [2] | [3] | [4] | [5]

CC(C(=O)O)c1ccc(C(=O)c2ccccc2)s1 (stereo not drawn)
inactive: [1] -17.9% | [2] | [3] | [4] | [5]

Cc1ccc(C(C)C)cc2c(C)ccc1-2
inactive: [1] 14% | [2] | [3] | [4] | [5]

COc1cc2nc(Cl)nc(N)c2cc1OC
inactive: [1] -33.8% | [2] | [3] | [4] | [5]
